Values joined by “and” are separate entries in the source; they are usually repeats but may differ in a detail not shown here. Identical values can stand only once. Where a structure was tested more than once in an assay, its records may differ in their call. Active and inactive are the calls of the source. Rule for the calls: active = hit-call score of the fitted dose curve at least 0.9, where 1 is the maximum; inactive = score below 0.9.
Tests used:
Conditions in all cases: mRNA level, 48 h; actives raise or lower the signal
[1] = read-out: Tumor necrosis factor receptor superfamily member 6 (Homo sapiens) (UniProt P25445); experiment: LTEA_HepaRG_FAS: Life Technologies and Expression Analysis (LTEA) Assay for Fas cell surface death receptor (FAS) using HepaRG (AID 2283447)
Method in brief: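 Differentiated HepaRG cells in serum-free induction medium were exposed 48 h to 8 half-log concentrations up to 100 uM in 0.5% DMSO, in duplicate. FAS mRNA was measured by qRT-PCR normalised to ACTB, GAPDH and POLR2A; bidirectional fit versus DMSO.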

[2] = read-out: Cyclin D2 (CCND2), CCND2 (gene 894); experiment: LTEA_HepaRG_CCND2: Life Technologies and Expression Analysis (LTEA) Assay for Cyclin D2 (CCND2) using HepaRG (AID 2283449);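 note: CCND2 transcript measured by TaqMan qRT-PCR and normalised to three housekeeping genes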
Method in brief: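 Chemicals in 0.5% DMSO, eight half-log concentrations from 100 uM top, were applied in duplicate for 48 h to human HepaRG cells in serum-free induction medium. CCND2 mRNA by TaqMan qRT-PCR, normalised to ACTB/GAPDH/POLR2A; bidirectional fit versus DMSO.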

[3] = read-out: Cyclin Dependent Kinase Inhibitor 1A (CDKN1A), CDKN1A (gene 1026); experiment: LTEA_HepaRG_CDKN1A: Life Technologies and Expression Analysis (LTEA) Assay for Cyclin Dependent Kinase Inhibitor 1A (CDKN1A) using HepaRG (AID 2283450)
Method in brief: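 Differentiated HepaRG cells in serum-free induction medium, exposed 48 h in duplicate to eight half-log concentrations up to 100 uM in 0.5% DMSO. mRNA measured by TaqMan qRT-PCR, normalized to ACTB, GAPDH, POLR2A; bidirectional fit versus DMSO.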

[4] = read-out: Cyclin D1 (CCND1), CCND1 (gene 595); experiment: LTEA_HepaRG_CCND1: Life Technologies and Expression Analysis (LTEA) Assay for Cyclin D1 (CCND1) using HepaRG (AID 2283451);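 for AC50: TaqMan qRT-PCR transcript level normalised to ACTB GAPDH and POLR2A housekeeping genes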
Method in brief: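 Differentiated HepaRG cells exposed 48 h in serum-free induction medium to eight half-log concentrations from 100 uM top, 0.5% DMSO, duplicates. CCND1 mRNA measured by Fluidigm TaqMan qRT-PCR, normalised to ACTB, GAPDH, POLR2A; bidirectional fit.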

[5] = read-out: catalase (CAT), CAT (gene 847); experiment: LTEA_HepaRG_CAT: Life Technologies and Expression Analysis (LTEA) Assay for catalase (CAT) using HepaRG (AID 2283452);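 for AC50: TaqMan qRT-PCR signal normalized to ACTB GAPDH and POLR2A housekeeping genes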
Method in brief: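 HepaRG cells in serum-free induction medium, 0.5% DMSO vehicle, exposed 48 h in duplicate over 8 half-log concentrations from 100 uM. CAT mRNA measured by qRT-PCR, normalized to ACTB, GAPDH, POLR2A; bidirectional fit versus DMSO.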

[6] = read-out: CFLAR gene, CFLAR (gene 8837); experiment: LTEA_HepaRG_CFLAR: Life Technologies and Expression Analysis (LTEA) Assay for CFLAR gene using HepaRG (AID 2283455)
Method in brief: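 Differentiated HepaRG cells in serum-free induction medium were exposed 48 h in duplicate to eight half-log concentrations up to 100 uM in 0.5% DMSO; mRNA measured by TaqMan qRT-PCR, normalized to ACTB, GAPDH, POLR2A; bidirectional fitting versus DMSO.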

[7] = read-out: Forkhead box O1 (FOXO1), FOXO1 (gene 2308); experiment: LTEA_HepaRG_FOXO1: Life Technologies and Expression Analysis (LTEA) Assay for Forkhead box O1 (FOXO1) using HepaRG (AID 2283456)
Method in brief: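 Differentiated HepaRG cells, in serum-free induction medium with 0.5% DMSO, exposed 48 h in duplicate to 8-point half-log series from 100 uM. FOXO1 mRNA measured by TaqMan qRT-PCR, normalized to ACTB, GAPDH, POLR2A; bidirectional fit versus DMSO.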

[8] = read-out: Fatty acid synthase (Homo sapiens) (UniProt P49327); experiment: LTEA_HepaRG_FASN: Life Technologies and Expression Analysis (LTEA) Assay for Fatty Acid Synthase (FASN) using HepaRG (AID 2283448)
Method in brief: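 Transcript-level assay: HepaRG liver cells are treated for 48 h across an eight-point range topping at 100 uM, and FASN mRNA, normalized to three housekeeping genes, is compared with DMSO controls in both directions.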

[9] = read-out: Cytochrome P450 (CYP1A1), CYP1A1 (gene 1543); experiment: LTEA_HepaRG_CYP1A1: Life Technologies and Expression Analysis (LTEA) Assay for Cytochrome P450 (CYP1A1) using HepaRG (AID 2283454)
Method in brief: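 Differentiated human HepaRG cells, after 48 h plating, exposed in duplicate for 48 h in serum-free induction medium to 8 half-log concentrations up to 100 uM in 0.5% DMSO. CYP1A1 mRNA by qRT-PCR, normalized to ACTB/GAPDH/POLR2A; bidirectional fit versus DMSO.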

[10] = read-out: flavin-containing dimethylaniline monooxygenases 3 (FMO3), FMO3 (gene 2328); experiment: LTEA_HepaRG_FMO3: Life Technologies and Expression Analysis (LTEA) Assay for flavin-containing dimethylaniline monooxygenases 3 (FMO3) using HepaRG (AID 2283453);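 for AC50: FMO3 transcript by TaqMan qRT-PCR normalized to ACTB GAPDH and POLR2A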
Method in brief: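 HepaRG, 48 h exposure, 8-pt half-log series from 100 uM, 0.5% DMSO vehicle, duplicates; FMO3 transcript by Fluidigm TaqMan qRT-PCR, housekeeping-normalized; gain/loss fit vs DMSO.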

Measured: AC50

Sequence of Fatty acid synthase (Homo sapiens) (P49327 whole entry, looked up): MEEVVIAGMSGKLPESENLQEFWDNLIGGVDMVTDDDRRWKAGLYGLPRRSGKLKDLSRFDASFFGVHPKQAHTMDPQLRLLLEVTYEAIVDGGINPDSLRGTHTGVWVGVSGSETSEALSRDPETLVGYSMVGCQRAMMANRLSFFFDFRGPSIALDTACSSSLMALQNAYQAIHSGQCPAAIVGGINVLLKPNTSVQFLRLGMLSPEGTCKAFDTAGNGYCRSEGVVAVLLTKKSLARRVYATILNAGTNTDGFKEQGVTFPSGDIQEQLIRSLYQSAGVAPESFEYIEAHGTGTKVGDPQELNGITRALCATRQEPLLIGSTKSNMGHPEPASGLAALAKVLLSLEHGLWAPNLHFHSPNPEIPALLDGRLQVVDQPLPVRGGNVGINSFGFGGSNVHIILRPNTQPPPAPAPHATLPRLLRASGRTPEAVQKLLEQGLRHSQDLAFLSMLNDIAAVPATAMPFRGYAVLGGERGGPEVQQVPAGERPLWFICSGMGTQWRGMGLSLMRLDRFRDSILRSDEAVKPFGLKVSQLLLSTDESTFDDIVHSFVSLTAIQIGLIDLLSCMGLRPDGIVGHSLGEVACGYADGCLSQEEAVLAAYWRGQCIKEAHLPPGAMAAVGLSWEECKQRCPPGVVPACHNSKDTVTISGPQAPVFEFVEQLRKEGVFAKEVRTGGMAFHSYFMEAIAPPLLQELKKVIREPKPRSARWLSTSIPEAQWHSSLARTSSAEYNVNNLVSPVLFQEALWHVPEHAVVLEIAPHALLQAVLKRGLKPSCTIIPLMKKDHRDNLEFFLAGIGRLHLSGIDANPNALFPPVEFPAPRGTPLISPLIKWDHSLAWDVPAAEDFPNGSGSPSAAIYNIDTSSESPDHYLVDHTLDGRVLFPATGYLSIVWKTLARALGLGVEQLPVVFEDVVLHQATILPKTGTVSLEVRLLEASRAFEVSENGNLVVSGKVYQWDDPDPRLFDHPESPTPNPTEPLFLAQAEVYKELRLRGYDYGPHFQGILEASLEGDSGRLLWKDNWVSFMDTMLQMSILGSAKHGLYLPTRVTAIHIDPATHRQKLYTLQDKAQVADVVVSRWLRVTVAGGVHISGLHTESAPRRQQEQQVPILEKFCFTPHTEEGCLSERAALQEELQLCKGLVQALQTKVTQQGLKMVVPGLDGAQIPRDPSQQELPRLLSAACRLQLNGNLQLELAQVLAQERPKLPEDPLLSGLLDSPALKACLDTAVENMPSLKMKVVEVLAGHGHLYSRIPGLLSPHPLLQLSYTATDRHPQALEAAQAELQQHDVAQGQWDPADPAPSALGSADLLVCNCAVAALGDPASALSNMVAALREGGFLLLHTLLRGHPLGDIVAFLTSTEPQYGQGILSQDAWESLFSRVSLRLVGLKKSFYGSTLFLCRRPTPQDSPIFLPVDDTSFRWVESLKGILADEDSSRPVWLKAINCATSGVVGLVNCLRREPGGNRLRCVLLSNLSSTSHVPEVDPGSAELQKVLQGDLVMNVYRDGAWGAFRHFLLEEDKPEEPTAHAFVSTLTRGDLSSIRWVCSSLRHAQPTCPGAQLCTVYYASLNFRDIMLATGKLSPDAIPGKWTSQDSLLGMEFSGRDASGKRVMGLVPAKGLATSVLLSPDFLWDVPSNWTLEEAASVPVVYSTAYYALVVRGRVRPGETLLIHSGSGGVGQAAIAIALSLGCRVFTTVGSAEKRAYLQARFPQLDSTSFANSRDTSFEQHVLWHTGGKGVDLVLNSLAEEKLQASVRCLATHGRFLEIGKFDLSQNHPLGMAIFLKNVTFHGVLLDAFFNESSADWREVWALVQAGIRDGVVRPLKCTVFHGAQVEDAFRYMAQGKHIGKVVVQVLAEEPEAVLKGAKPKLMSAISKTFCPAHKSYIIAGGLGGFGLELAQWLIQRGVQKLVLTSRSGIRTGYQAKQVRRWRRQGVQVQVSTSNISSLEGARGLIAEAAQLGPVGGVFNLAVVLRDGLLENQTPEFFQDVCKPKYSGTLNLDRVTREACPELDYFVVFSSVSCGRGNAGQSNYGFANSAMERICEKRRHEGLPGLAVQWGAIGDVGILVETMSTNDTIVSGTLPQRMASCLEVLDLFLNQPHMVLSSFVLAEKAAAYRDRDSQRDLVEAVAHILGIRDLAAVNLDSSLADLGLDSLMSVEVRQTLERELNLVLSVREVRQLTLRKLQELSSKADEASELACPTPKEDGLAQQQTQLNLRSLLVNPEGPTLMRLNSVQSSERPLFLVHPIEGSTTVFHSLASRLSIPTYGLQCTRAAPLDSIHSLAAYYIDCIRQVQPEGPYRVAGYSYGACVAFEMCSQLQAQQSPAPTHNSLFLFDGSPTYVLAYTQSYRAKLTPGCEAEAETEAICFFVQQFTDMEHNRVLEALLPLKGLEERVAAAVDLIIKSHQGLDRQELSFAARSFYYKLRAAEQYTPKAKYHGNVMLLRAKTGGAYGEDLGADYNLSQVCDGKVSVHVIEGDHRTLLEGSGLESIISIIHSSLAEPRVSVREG

CCN(Cc1c(F)cccc1Cl)c1c([N+](=O)[O-])cc(C(F)(F)F)cc1[N+](=O)[O-]
not listed: [8] | [9] | [10]
inactive: all other assays above

CCCCC(CC)CN1C(=O)C2C3C=CC(C3)C2C1=O (configuration not stated)
active: [8] 34.6 µM | [3] 77.1 µM | [5] 77.2 µM
inactive: [2] | [4] | [6] | [7]

OB(O)O
not listed: [1] | [10]
inactive: all other assays above

CCOC(=O)C(C)Oc1ccc(Oc2nc3ccc(Cl)cc3o2)cc1 (configuration not stated)
inactive: [8] | [3] | [4] | [5] | [6] | [7]

CC(C)CCCCCCc1ccc(O)cc1
active: [9] 50 µM
not listed: [1] | [10]
inactive: all other assays above

CC(=O)[C@H]1CC[C@H]2[C@@H]3CCC4=CC(=O)CC[C@]4(C)[C@H]3CC[C@]12C
inactive: [2] | [4]
active: [1] 60.6 µM | [3] 16.8 µM | [5] 50 µM | [9] 34.6 µM | [6] 77.8 µM | [7] 80.5 µM

Oc1ccc(C(c2ccc(O)cc2)C(Cl)(Cl)Cl)cc1
active: [4] 89.2 µM | [5] 88.8 µM | [10] 94 µM | [7] 93.2 µM
inactive: [2] | [3] | [9] | [6]

CCOC(=O)C(C)Oc1ccc(Oc2cnc3cc(Cl)ccc3n2)cc1 (configuration not stated)
not listed: [8] | [9] | [10]
inactive: all other assays above

CCCCC(CC)COC(=O)c1ccccc1C(=O)O (configuration not stated)
active: [9] 77.2 µM
not listed: [1] | [10]
inactive: all other assays above

CCOC(=O)NCCOc1ccc(Oc2ccccc2)cc1
active: [1] 85.4 µM | [3] 83.4 µM | [5] 89.3 µM | [10] 96 µM | [7] 88.5 µM
inactive: [2] | [4] | [6]

CCCN(CCC)C(=O)SCC
not listed: [1] | [9] | [10]
inactive: all other assays above

O=C(O)c1ccccc1
not listed: [1] | [9] | [10]
inactive: all other assays above

CCSC(=O)N(CC(C)C)CC(C)C
not listed: [8] | [9] | [10]
inactive: all other assays above

CCN(CC)C(=O)c1cccc(C)c1
not listed: [9] | [10]
inactive: all other assays above

CCOC(=O)COc1cc(-n2ncc(C(F)(F)F)c(C)c2=O)c(F)cc1Cl
active: [9] 50 µM
not listed: [1] | [8]
inactive: all other assays above

CCNc1nc(N)nc(Cl)n1
not listed: [8] | [9] | [10]
inactive: all other assays above

S=C(S)NCCNC(=S)S.[Mn+2].[S-]C([S-])=NCCN=C([S-])[S-].[Zn+2]
active: [3] 25 µM and 3.66 µM | [4] 0.187 µM | [5] 881 nM and 1.09 µM and 1.05 µM | [6] 1.31 µM and 1.18 µM and 1.48 µM | [7] 4.79 µM and 9.06 µM
inactive: [2] | [3] | [4] | [7]

CN(C)C(=O)Nc1ccc(Cl)c(Cl)c1
active: [4] 50 µM
not listed: [8] | [9] | [10]
inactive: all other assays above

COC(=O)c1ccccc1C(=O)O
not listed: [8] | [9]
inactive: all other assays above

c1ccc2[nH]c(-c3cscn3)nc2c1
active: [9] 18.9 µM
not listed: [10]
inactive: all other assays above

CC(C)(C)[C@@H](O)[C@@H](Cc1ccc(Cl)cc1)n1cncn1
active: [8] 50 µM | [9] 33.9 µM
not listed: [1] | [10]
inactive: all other assays above

CC(=O)S[C@@H]1CC2=CC(=O)CC[C@]2(C)[C@H]2CC[C@@]3(C)[C@@H](CC[C@@]34CCC(=O)O4)[C@H]12
inactive: [2] | [3] | [4] | [6] | [7]
active: [8] 37.3 µM | [5] 60.7 µM

O=C(c1ccc(O)cc1O)c1ccc(O)cc1O
not listed: [1] | [10]
inactive: all other assays above

CC(C)(c1ccc(O)cc1)c1ccc(O)cc1
not listed: [8] | [9] | [10]
inactive: all other assays above

From PubChem BioAssay (EPA / NIEHS)
